From the supplement of paper PMC3334620
The full ranking holds about 33,000 sequences; the median of “E-score (-0.5 to 0.5)” is about -0.035, and the highest 2% start at about 0.35. The entries come from a sample that favours the highest values as a whole.

Biological target: T1, Pdr3 (UniProt P33200)
T1 sequence: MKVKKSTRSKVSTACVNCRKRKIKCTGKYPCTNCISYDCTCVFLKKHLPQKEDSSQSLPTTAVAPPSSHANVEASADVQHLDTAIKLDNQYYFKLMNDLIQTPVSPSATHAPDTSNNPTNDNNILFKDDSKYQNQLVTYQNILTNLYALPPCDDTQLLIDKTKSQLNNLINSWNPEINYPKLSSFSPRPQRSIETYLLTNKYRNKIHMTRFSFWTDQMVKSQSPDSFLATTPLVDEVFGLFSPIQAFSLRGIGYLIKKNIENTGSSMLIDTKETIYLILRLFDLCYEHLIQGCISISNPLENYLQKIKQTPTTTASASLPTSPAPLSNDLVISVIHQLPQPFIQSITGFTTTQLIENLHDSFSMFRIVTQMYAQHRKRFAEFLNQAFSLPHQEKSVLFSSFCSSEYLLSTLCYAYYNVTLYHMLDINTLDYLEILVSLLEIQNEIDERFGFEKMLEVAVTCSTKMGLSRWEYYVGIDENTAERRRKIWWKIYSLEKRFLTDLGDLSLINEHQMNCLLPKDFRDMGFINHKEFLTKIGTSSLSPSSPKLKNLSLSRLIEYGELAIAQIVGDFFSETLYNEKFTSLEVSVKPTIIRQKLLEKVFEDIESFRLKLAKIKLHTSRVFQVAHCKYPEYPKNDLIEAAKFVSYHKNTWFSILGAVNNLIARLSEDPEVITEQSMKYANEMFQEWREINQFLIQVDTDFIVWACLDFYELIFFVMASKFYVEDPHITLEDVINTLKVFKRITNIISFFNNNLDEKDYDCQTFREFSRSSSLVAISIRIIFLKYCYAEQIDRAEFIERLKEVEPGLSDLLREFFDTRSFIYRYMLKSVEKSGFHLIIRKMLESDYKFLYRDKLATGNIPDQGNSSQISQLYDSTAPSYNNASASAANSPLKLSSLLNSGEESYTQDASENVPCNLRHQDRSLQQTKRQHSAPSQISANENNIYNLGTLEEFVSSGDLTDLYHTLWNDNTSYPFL
Assay: PBM E-score (8-mer binding enrichment) (E-score (-0.5 to 0.5)); higher = stronger / more preferred TF binding
Settings: protein concentration: 200 nM; construct: GST-full length
Description: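 Universal 'all 10-mer' protein binding microarrays (Agilent AMADID 015681) probed with GST-tagged S. cerevisiae TFs (full-length or DBD) made by in vitro transcription/translation (PURExpress), about 100-200 nM. Bound TF was detected with fluorescent anti-GST. Each ungapped 8-mer (which stands for itself and its reverse complement) is scored by the PBM enrichment score (E-score), a modified Wilcoxon-Mann-Whitney statistic from -0.5 to +0.5, computed with the Universal PBM Analysis Suite. Scale: above 0.35 generally sequence-specific binding.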

Row | Sequence | PBM E-score
1 | GGTAAAGA | -0.0497
2 | CGAGCGGC | 0.228
3 | CTGTTGAC | -0.162
4 | CCGCGGCC | 0.459
5 | AAAATAAG | -0.194
6 | GCTGGCAA | 0.0154
7 | CGTGGAAA | 0.243
8 | CCTAGGTA | -0.174
9 | ACGCTACC | -0.183
10 | CTGGAATA | 0.08
11 | AGCGGACA | 0.154
12 | TATTCCAA | -0.091
13 | AAGGAACG | 0.00917
14 | ATGAAGGG | -0.171
15 | AATTCCCC | 0.203
16 | GCAGCTCC | 0.144
17 | AATATTCA | 0.0722
18 | CGGAAGGC | 0.369
19 | ACGCTCCG | 0.315
20 | GCAACGGA | 0.413
21 | CTCCCGGA | 0.386
22 | CATCCGAA | 0.282
23 | AAACGCGG | 0.245
24 | GTCACGGA | 0.415
25 | TAGTCCCA | -0.187

Row | Sequence | PBM E-score
26 | AGATCCAG | 0.112
27 | AGTTCCTA | 0.0135
28 | AGATTCAG | -0.0749
29 | CTATCTAA | 0.00128
30 | CGGAACCC | 0.477
31 | CCCGCATC | 0.0416
32 | ATGCCGGA | 0.405
33 | ACAATAGT | -0.0518
34 | GGTTCGGA | 0.34
35 | AACGGCTT | 0.0106
36 | ACCGTTCC | 0.364
37 | ACTAAACT | -0.121
38 | GACTCACC | -0.126
39 | ATACTCCA | -0.0793
40 | AGGGTTAT | -0.0536
41 | AGCGGAAA | 0.391
42 | ATTCCGAC | 0.413
43 | GCCGGATA | 0.368
44 | GTATGGAC | 0.0423
45 | CTAGCATC | -0.172
46 | ACTCCATA | -0.0901
47 | AGCTCCGG | 0.389
48 | AACCCCGG | 0.312
49 | CTTCATCC | -0.00929
50 | GAGGAAAA | 0.0256

Row | Sequence | PBM E-score
51 | CGAAAAAG | 0.159
52 | TCGATAGA | -0.125
53 | CCGGAACA | 0.471
54 | CCCCGGCA | 0.189
55 | GCCTCGGA | 0.308
56 | CTTCCGCC | 0.336
57 | CGGGACAC | 0.245
58 | ATGCTCAC | -0.048
59 | CAGTGCTC | -0.213
60 | CCTCCGCA | 0.00168
61 | CTCGGACA | 0.285
62 | TACTGATA | 0.0935
63 | ATCGGAAA | 0.407
64 | GGCCAAGA | -0.176
65 | TCAACACA | -0.0355
66 | AACCTAGA | 0.11
67 | AGAGCAAC | -0.197
68 | ACGCGGAC | 0.229
69 | AGGCCGGA | 0.256
70 | CTACTGTA | -0.136
71 | AGGAAGGA | -0.363
72 | CGACCGGC | 0.161
73 | GGCTAAAC | -0.135
74 | GTCGGCGA | -0.0361
75 | AATTCCCA | -0.171

Row | Sequence | PBM E-score
76 | CAACCGCA | 0.0919
77 | ACCGGATG | 0.249
78 | AGGCTAAA | -0.297
79 | AGATCGGG | 0.0992
80 | CGCCGGAA | 0.45
81 | ACTTGCTG | -0.278
82 | CCCGCGAA | 0.206
83 | AGCCTAAT | -0.208
84 | CCTCCGCC | 0.169
85 | ACCGCGGA | 0.488
86 | CACAGAAG | -0.109
87 | CTTCAACC | 0.00827
88 | ACCGGGAG | 0.144
89 | AATCCAGA | 0.127
90 | AGAGGAAA | 0.0754
91 | ATGACGGC | 0.141
92 | ACTAGCCG | 0.105
93 | AGGAAGTA | 0.0507
94 | ACGAATAT | 0.0203
95 | TGTGATAA | -0.121
96 | CCGGACGG | 0.396
97 | CTGCGGAC | 0.1
98 | AATCCCGG | 0.407
99 | AACGGGAT | 0.364
100 | ATGAGAAG | -0.162

Row | Sequence | PBM E-score
101 | CCGGGCCC | 0.345
102 | ACTCCGCG | 0.397
103 | TGACGGCA | 0.135
104 | AAGCAGCG | 0.017
105 | CCGGGAAC | 0.362
106 | ACTAGAGG | -0.161
107 | GTCCCTGA | -0.23
108 | AGATTCCG | 0.453
109 | CTTGCCTC | 0.0139
110 | AGAGCATC | -0.0714
111 | GCGTTAGC | -0.213
112 | CGCCTCCG | 0.295
113 | CAGTCTCG | -0.203
114 | CTATAAGC | -0.129
115 | ACTAGTAC | -0.105
116 | CATTAGAG | -0.234
117 | ACGATTTC | 0.051
118 | ACCGCGCT | 0.139
119 | CCTTCCGA | 0.323
120 | ACTACCCT | -0.179
121 | GACACGGA | 0.393
122 | CGATTCCC | 0.181
123 | GCCGGCAC | 0.392
124 | GTCTCGGA | 0.306
125 | GATGGAAC | 0.06

Row | Sequence | PBM E-score
126 | AGAGGCAC | -0.154
127 | AGGAACCG | 0.123
128 | GAGTTGGC | 0.115
129 | GCTTGGCC | -0.00234
130 | ATCGGAAG | 0.359
131 | TCCCCGAA | 0.232
132 | ACACGGAA | 0.438
133 | AAATCCGC | 0.196
134 | TACACGGA | 0.3
135 | GCCCGGAC | 0.282
136 | GGGCGGAC | 0.373
137 | ACAACGGG | 0.221
138 | AGATCCCG | 0.4
139 | ATTACACA | -0.0105
140 | GGGAAGCA | -0.0013
141 | CGGATTCC | 0.454
142 | AGCAATGA | -0.0334
143 | ACCTTCCG | 0.394
144 | GGTCGGCA | -0.00943
145 | AATGCCGA | 0.219
146 | CCGAGCCA | 0.295
147 | CCGGGGTC | 0.327
148 | ACATCCGT | 0.216
149 | TACCCGTA | 0.0329
150 | ATAGTTAA | -0.038

Row | Sequence | PBM E-score
151 | ATCCCCCG | 0.278
152 | CCGGGTCC | 0.365
153 | AGGGACCG | -0.128
154 | CCCTGCTA | -0.0619
155 | CCCGGGCG | 0.421
156 | ACTTTCCC | 0.0862
157 | AGTTCCAG | -0.0101
158 | ACACGGAC | 0.299
159 | GTCGGACA | 0.218
160 | CGGTCGAG | -0.014
161 | CGGGATCA | 0.344
162 | GGTCGACC | 0.38
163 | CATCCCAG | -0.106
164 | CACTCCGG | 0.351
165 | ATTCCCGA | 0.212
166 | ACCAAATA | 0.0784
167 | GCGACACA | -0.0561
168 | TCTGTGAA | -0.0705
169 | CCACGGAC | 0.34
170 | GGCCCGGA | 0.336
171 | AACAGCTT | 0.048
172 | ACTTTGAA | -0.202
